Among the data in PubChem BioAssay (NCATS) are Potency values, retold here.

Results filed as inconclusive are left out. Active and inactive are the calls of the source. The call rests on the fitted dose curve; in most records, active means well fitted curve in the direction sought with a large enough effect; inconclusive means small, poorly fitted or top-dose-only effect, or another doubt; inactive means no such curve, though single readings can be large; an effect the other way counts as inactive or inconclusive.

The nature of assay [1]: S16 Schwann cell viability assay (CellTiter-Glo assay) (AID 624031).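 Further: native untransfected S16 rat Schwann cells; nearly all actives have a fitted effect of over 70% in size.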 Put shortly:
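Counter-screen for cytotoxicity: parental S16 rat Schwann cells lacking the PMP22 reporters, treated 24 h with compound, viability from cellular ATP by CellTiter-Glo luminescence, normalized to DMSO (0%) and no-cell wells.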
For orientation: ATP-based viability assays read luminescence as a measure of living cells.

For a further assay, the system named is AA1029. Nature of the assay: qHTS profiling for inhibitors of Plasmodium falciparum proliferation (AID 504749). Further: nearly all actives have a fitted effect of over 60% in size. Further: potency means the concentration at half of the fitted maximal effect. The conditions noted are these: P. falciparum in erythrocytes, SYBR Green DNA, 72 h; series mostly up to 28.7 µM. Put shortly: (§1)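 Readout was DNA-dye fluorescence from lysed cultures, ex 485/em 535 nm. Parasitized red cells had grown 72 h with compound; data scaled between 0.29 uM artemisinin and DMSO wells and corrected using vehicle-only plates.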
Background: Quantitative high-throughput screening tests each substance at several concentrations.

A further assay deals with ATS189. Described as above. The conditions noted are these: P. falciparum in erythrocytes, SYBR Green DNA, 72 h; series mostly up to 28.7 µM. The gist of the method: as §1
In the next assay the test system is CP194. Described as above. The following applies: P. falciparum in erythrocytes, SYBR Green DNA, 72 h; series mostly up to 28.7 µM. Put shortly:
as §1

For the next assay, the system named is CP203. Described as above. The following applies: P. falciparum in erythrocytes, SYBR Green DNA, 72 h; series mostly up to 28.7 µM. Put shortly:
as §1

For the next assay, the system named is CP237. Described as above. The following applies: P. falciparum in erythrocytes, SYBR Green DNA, 72 h; series mostly up to 28.7 µM. Put shortly:
as §1

Another assay deals with CP247. The assay is described as above. The following applies: P. falciparum in erythrocytes, SYBR Green DNA, 72 h; series mostly up to 28.7 µM. Put shortly: as §1
The subject of the next assay is CP250. The assay is described as above. The following applies: P. falciparum in erythrocytes, SYBR Green DNA, 72 h; series mostly up to 12.8 µM. Put shortly:
as §1

The next assay has as its system CP268. Described as above. The following applies: P. falciparum in erythrocytes, SYBR Green DNA, 72 h; series mostly up to 28.7 µM. The gist of the method:
as §1

For another assay, the system named is CP325. Described as above. The conditions noted are these: P. falciparum in erythrocytes, SYBR Green DNA, 72 h; series mostly up to 28.7 µM. Put shortly: as §1
In another assay the test system is Dd2. The assay is described as above. The following applies: P. falciparum in erythrocytes, SYBR Green DNA, 72 h; series mostly up to 28.7 µM. Put shortly: as §1
Another assay concerns GB4. The assay is described as above. The following applies: P. falciparum in erythrocytes, SYBR Green DNA, 72 h; series mostly up to 28.7 µM. Put shortly:
as §1

The subject of a further assay is JCK. Described as above. The conditions noted are these: P. falciparum in erythrocytes, SYBR Green DNA, 72 h; series mostly up to 28.7 µM. The gist of the method:
as §1

The subject of a further assay is P93_24. The assay is described as above. The following applies: P. falciparum in erythrocytes, SYBR Green DNA, 72 h; series mostly up to 28.7 µM. The gist of the method:
as §1

The test system of the next assay is P94_40. The description is as above. The following applies: P. falciparum in erythrocytes, SYBR Green DNA, 72 h; series mostly up to 28.7 µM. The gist of the method: as §1
Another assay concerns PC15. The description is as above. The conditions noted are these: P. falciparum in erythrocytes, SYBR Green DNA, 72 h; series mostly up to 28.7 µM. The gist of the method: as §1
The test system of another assay is PC26. Described as above. The conditions noted are these: P. falciparum in erythrocytes, SYBR Green DNA, 72 h; series mostly up to 28.7 µM. The gist of the method: as §1
In another assay the test system is PC49. Described as above. The conditions noted are these: P. falciparum in erythrocytes, SYBR Green DNA, 72 h; series mostly up to 28.7 µM. Put shortly:
as §1

The subject of the next assay is TAB109. The assay is described as above. The following applies: P. falciparum in erythrocytes, SYBR Green DNA, 72 h; series mostly up to 12.8 µM. Put shortly: as §1
A further assay relates to TAB113. The assay is described as above. The following applies: P. falciparum in erythrocytes, SYBR Green DNA, 72 h; series mostly up to 28.7 µM. Put shortly:
as §1

As to `CC(C)c1c(CN(C)[C@@H](C)Cc2ccccc2)n(C)n(-c2ccccc2)c1=O`, the Potency result (in assay [1]; in the assay with AA1029; with ATS189; with CP194; in the assay on CP203; in the assay on CP237) was “inactive” throughout. Besides, the Potency entry with CP247, in the assay with CP250, in the assay with CP268, with CP325, in the assay with Dd2 and in the assay on GB4 was “inactive” in each case. The Potency entry with JCK, with P93_24, in the assay on P94_40, in the assay with PC15, in the assay on PC26 and with PC49 was “inactive” in each case. Further, the Potency entry with TAB109 and in the assay on TAB113 was “inactive” in each case.

As to `C[C@H](N)[C@@H](O)c1ccccc1`, the Potency entry (in assay [1]; in the assay on AA1029; in the assay on ATS189; in the assay on CP194; in the assay with CP203; in the assay with CP237) was “inactive” in each case. For the same compound, the Potency result in the assay with CP247, in the assay on CP250, in the assay on CP268, in the assay with CP325, in the assay with Dd2 and in the assay on GB4 was “inactive” throughout. For the same compound, the Potency entry with JCK, in the assay on P93_24, in the assay with P94_40, with PC15, with PC26 and in the assay on PC49 was “inactive” in each case. Besides, the Potency result with TAB109 and in the assay with TAB113 was “inactive” throughout.

Consider `C[C@@]12CCC(=O)C=C1C=C[C@H]1[C@H]3CC[C@](O)(CCC(=O)O)[C@]3(C)CC[C@@H]12`, for which the Potency entry (in assay [1]; in the assay with AA1029; with ATS189; with CP194; with CP203; with CP237) was “inactive” in each case. In addition, the Potency entry in the assay with CP247, in the assay with CP250, with CP268, with CP325, in the assay with Dd2 and in the assay on JCK was “inactive” in each case. Further, the Potency entry in the assay on P94_40, in the assay on PC15, in the assay on PC49 and with TAB109 was “inactive” each time.

For `CC[C@@H]1[C@@H]2C[C@H]3[C@H]4N(C)c5ccccc5[C@@]45C[C@@H]([C@@H]2[C@@H]5O)N3[C@H]1O`, the Potency entry (in [1]; with AA1029; with ATS189; in the assay with CP194; with CP203; in the assay on CP247) was “inactive” in each case. The Potency result with CP250, in the assay on CP268, in the assay on CP325, in the assay on Dd2, in the assay on GB4 and with JCK was “inactive” each time. The Potency entry in the assay with PC26, in the assay on TAB109 and with TAB113 was “inactive” in each case.

Consider `C[C@@]12CC[C@H]3[C@@H](CC[C@@H]4C[C@H]5S[C@H]5C[C@]43C)[C@H]1CC[C@H]2O`, for which the Potency entry (in [1]; with AA1029; in the assay on ATS189; in the assay with CP194; with CP203; in the assay with CP237) was “inactive” in each case. In addition, the Potency entry in the assay with CP247, in the assay with CP250, with CP268, in the assay with CP325, in the assay on Dd2 and in the assay on GB4 was “inactive” each time. Also, the Potency result in the assay with JCK, with P93_24, with P94_40, in the assay with PC15, in the assay with PC26 and with PC49 was “inactive” in each case. In addition, the Potency result with TAB109 and with TAB113 was “inactive” each time.

As to `COc1ccc2c(c1OC)CN1CCc3cc4c(cc3[C@H]1C2)OCO4`, in assay [1], the Potency result was “inactive”. Besides, the Potency in the assay with AA1029 is 2510 nM (active); with GB4, 2030 nM (active); with P93_24 it was 2510 nM (active); with P94_40, 2510 nM (active); in the assay on TAB109, 2240 nM (active); in the assay on TAB113, 3160 nM (active).

`C#CCN(C)[C@@H](C)Cc1ccccc1`: the Potency entry in the assay on AA1029, in the assay on ATS189, in the assay with CP194, in the assay on CP203, with CP237 and in the assay with CP247 was “inactive” throughout. Moreover, the Potency result with CP268, in the assay with CP325, in the assay on Dd2, in the assay with GB4, with JCK and in the assay with P93_24 was “inactive” throughout. Moreover, the Potency entry with P94_40, with PC15, with PC26, in the assay on PC49 and in the assay with TAB113 was “inactive” each time.

For `CCNC[C@H](O)c1cccc(O)c1`, the Potency result (in [1]; in the assay on AA1029; in the assay on ATS189; in the assay on CP194; in the assay with CP237; in the assay with CP247) was “inactive” each time. For the same compound, the Potency result in the assay with CP250, with CP268, in the assay on CP325, with Dd2, with GB4 and in the assay with JCK was “inactive” throughout. The Potency result in the assay on P93_24, with P94_40, in the assay with PC15, in the assay on PC26, in the assay with PC49 and in the assay on TAB109 was “inactive” throughout. For the same compound, the Potency entry in the assay with TAB113 is “inactive”.

`CC[C@@]1(c2ccc(N)cc2)CCC(=O)NC1=O`: the Potency result (in [1]; with AA1029; with ATS189; with CP194; in the assay on CP203; in the assay on CP237) was “inactive” each time. Further, the Potency entry in the assay with CP247, in the assay on CP250, in the assay on CP268, with CP325, in the assay on Dd2 and in the assay on GB4 was “inactive” in each case. The Potency result in the assay with JCK, with P93_24, with P94_40, in the assay on PC15, in the assay on PC26 and in the assay on PC49 was “inactive” each time. Moreover, the Potency result with TAB109 and with TAB113 was “inactive” each time.

As for `CC(=O)O[C@H]1CC[C@@]2(C)C(=CC[C@@H]3[C@H]2CC[C@]2(C)C(=O)CC[C@H]32)C1`, the Potency entry (in [1]; in the assay with AA1029; in the assay on ATS189; in the assay on CP194; in the assay on CP203; with CP237) was “inactive” each time. The Potency result with CP247, in the assay with CP250, in the assay with CP268, in the assay with CP325, with Dd2 and in the assay with GB4 was “inactive” in each case. Moreover, the Potency result with JCK, with P93_24, in the assay with P94_40, with PC15, in the assay on PC26 and in the assay with PC49 was “inactive” in each case. Besides, the Potency result in the assay with TAB109 and in the assay with TAB113 was “inactive” each time.

Consider `C[C@H](NC(C)(C)C)C(=O)c1cccc(Cl)c1`, for which the Potency entry (in [1]; in the assay on AA1029; in the assay on ATS189; in the assay with CP194; with CP203; in the assay on CP250) was “inactive” each time. The Potency result in the assay with CP268, with CP325, with GB4, in the assay with JCK, in the assay on P93_24 and in the assay with P94_40 was “inactive” each time. The Potency entry in the assay on PC15, in the assay on PC26, in the assay on PC49, in the assay on TAB109 and in the assay with TAB113 was “inactive” each time.

As for `C[N+]1([O-])[C@@H]2CC(OC(=O)[C@@H](CO)c3ccccc3)C[C@@H]1[C@H]1O[C@H]12` (stereo partly specified), the Potency result (in [1]; with AA1029; in the assay with ATS189; in the assay with CP194; with CP203; in the assay with CP237) was “inactive” each time. Further, the Potency result with CP247, in the assay on CP250, in the assay on CP268, with CP325, in the assay on Dd2 and with GB4 was “inactive” each time. Further, the Potency result with JCK, in the assay on P93_24, in the assay on P94_40, in the assay on PC15, with PC26 and with PC49 was “inactive” each time. Besides, the Potency entry with TAB109 and in the assay with TAB113 was “inactive” in each case.

As to `C[C@H]1CN(C2CCC(C#N)(c3ccc(F)cc3)CC2)CC[C@@]1(C(=O)O)c1ccccc1` (stereo partly specified), the Potency result (in assay [1]; in the assay on AA1029; with ATS189; in the assay on CP194; with CP203; in the assay on CP237) was “inactive” in each case. Besides, the Potency result in the assay with CP247, in the assay on CP250, with CP268, with CP325, in the assay with Dd2 and with GB4 was “inactive” throughout. The Potency entry in the assay on JCK, with P93_24, in the assay on P94_40, in the assay with PC15, in the assay with PC26 and in the assay with PC49 was “inactive” each time. Besides, the Potency entry in the assay with TAB109 and in the assay with TAB113 was “inactive” throughout.
